About 8,600 (12%) of roughly 69,000 compounds showed an effect of 50% or more. Only a selection was taken, and strong results are over-represented in it overall.
Tested on: Plasmodium berghei
Assay: Screen against P. berghei liver stage (PbLuc), transformed with Luciferase, at 10uM
Assay type: functional, HepG2
Conditions: tested at 10 uM

Row | Compound | INHIBITION [%]
1 | CC(NC(=O)c1ccc(=O)n(C)c1)c1ccc(OCC2CC2)c(F)c1 (stereo not given) | 40.97
2 | Cc1cc(C)n(CC2CN(Cc3ccc(C(N)=O)cc3)CCO2)n1 (stereo not given) | 46.1
3 | CC(=O)N1CCC(c2cc3c(ncn3C)c(-c3cnn(C)c3)n2)CC1 | 33.4
4 | Cc1nn(C)cc1S(=O)(=O)NCC(c1ccccc1)N1CCCCCC1 (stereo not given) | 36.7
5 | O=C(CCC(F)(F)F)NCC1CCCS1 (stereo not given) | 31.5
6 | Cc1cc(C(=O)N2CCN(Cc3ccco3)C(CCO)C2)cc(=O)[nH]1 (stereo not given) | 52.1
7 | OCCN1CCC(F)(F)C2(CCN(c3cnccn3)C2)C1 (stereo not given) | 16.6
8 | CC(C)(C)c1nc(CN(Cc2ccccc2F)C2CCCCC2)no1 | 35.3
9 | Cn1ccc(N2CCCC(NC(=O)c3ccc(Cl)o3)C2=O)n1 (stereo not given) | -34.8
10 | CC(=O)Nc1ccc(CCC2(NC(=O)C3CCCO3)CCCCC2)cn1 (stereo not given) | -1.16
11 | CC(C)N(Cc1ccc(C#N)cc1)C(=O)Nc1ccccn1 | 54.3
12 | COc1ccc(Cc2ncc3c(n2)CN(C(=O)C(C)(C)OC)C3)cc1 | 11.2
13 | O=C(NCc1ccco1)[C@@H]1CCO[C@@H]2CCN(CC3CC3)C[C@@H]21 | 67.2
14 | CCc1ccc(CN2CCC3(CC2)CN(c2cnn(C)c2)C(=O)CO3)o1 | 34.4
15 | O=C(O)c1cc(S(=O)(=O)Nc2cc(Cl)ccc2F)cc2c1OCCO2 | 27.6
16 | CCc1ccc(C(=O)NCC2CCCN2CC)o1 (stereo not given) | 31.2
17 | COCc1cc(N(C)CCc2c(C)n[nH]c2C)ncn1 | 26.7
18 | COCC1CN(S(=O)(=O)N(C)C)Cc2cnn(CC3CCCC3)c21 (stereo not given) | -17.1
19 | CN(C)CCN1C[C@@H]2CN(C(=O)C3CCOC3)C[C@@H]2C1=O (stereo not given in full) | 12.7
20 | c1cnc(N2CC[C@@H](N3CCOCC3)[C@@H]2Cc2ccncc2)nc1 | 60
21 | Cc1cc(C)c2ncn(CCC(C)O)c(=O)c2c1 (stereo not given) | 6.28
22 | O=C1CCCC2=Nc3nonc3NC(c3cc(Cl)ccc3F)C12 (stereo not given) | 76.8
23 | Cc1cc(C(=O)NCCN2CCC(C)CC2)nn1C(C)(C)C | 36.8
24 | O=C(NCc1cnn2cccnc12)c1cccc(CC2CCNCC2)c1 | 77.7
25 | CC(CCn1cccn1)Nc1ccc(-c2nccn2C)nn1 (stereo not given) | 48.5
26 | Cc1cccc(NC2CCN(C(=O)Nc3cccc4[nH]ccc34)CC2)n1 | 76.1
27 | CCC(=O)Nc1ccc(C(C)NC(=O)COC)cc1 (stereo not given) | -68
28 | Cc1ccccc1C(=O)N1C[C@@H]2COC[C@]2(COCc2cccnc2)C1 | 1.9

Row | Compound | INHIBITION [%]
29 | O=C([C@H]1C[C@@H]2CCN(c3cccc(F)c3)C[C@H]2O1)N1CCCC1 | 89.5
30 | CN1CC[C@H](N(C)Cc2ccccc2)C[C@H](O)C1 | 18.4
31 | CNC(=O)CCc1cccc(C2CCCN(c3cc(C)ncn3)C2)n1 (stereo not given) | 44.8
32 | FC(F)(F)c1ccc(CNC[C@H]2COCc3nc4cccnc4n32)cc1 | 39.3
33 | CNc1ncc(CN(C)C(=O)c2cccc(-n3cnnc3)c2)cn1 | 28.5
34 | CCCc1nc(N2CCCN3CCC[C@H]3C2)c2cnn(C)c2n1 | 27.7
35 | Cc1cc2c(c(=O)n1CCC(=O)O)C=CC(C)(C)O2 | 10.9
36 | COCCN1C(=O)[C@@H]2CC[C@H]1CN(c1nccc(C3CCCC3)n1)C2 | -47.9
37 | Cc1cnc(N(C)Cc2cnc3ccccc3n2)nc1N(C)C | 46.4
38 | CS(=O)(=O)c1cn[nH]c1C1CCCCN1C(=O)Cc1cccnc1 (stereo not given) | -5.71
39 | COC(=O)CN1CC(c2nc(Cc3ccccc3)no2)C1 | -14.6
40 | O=C(c1ccccn1)N1CCC2(CC1)COC(COc1cccnc1)C2 (stereo not given) | 5.67
41 | CCc1nc(CN(C)CC(N)=O)cs1 | 31.8
42 | CCCN1CCC2(CC1)COc1ccccc1S(=O)(=O)N(CC1CC1)C2 | -17.1
43 | O=C(CCc1ccc(Cl)cc1)NC1CCN(c2cccc(F)c2)CC1 | 47.3
44 | O=C(NC1CC1)N1CCc2ccc(=O)n(CCN3CCCC3)c2CC1 | 61.5
45 | O=C(c1cnn2ccccc12)N1CCCC(OCc2ccccn2)C1 (stereo not given) | 15.7
46 | Nc1nc2c(c(NCc3ccc(C(=O)N4CCCC4)cc3)n1)CCCC2 | 63.8
47 | Cc1cc(C)nc(Nc2cccc(C3CCCN(S(C)(=O)=O)C3)n2)n1 (stereo not given) | 44.8
48 | CCCn1cc(C(=O)NC2CCC(n3cnnc3)CC2)c(C)n1 (stereo not given) | 18.5
49 | O=C(NCc1ccccc1CN1CCOCC1)c1ccc(Br)cc1F | 62.3
50 | OCCNc1cc(-c2nccnc2N2CCCC2)c2cc[nH]c2n1 | 37.7
51 | Cc1nc(CNC(=O)c2cc(COc3ccccc3)[nH]n2)n[nH]1 | 15.7
52 | CC(C1CCN(Cc2cnn(C)c2C2CC2)CC1)N(C)C (stereo not given) | 50.7
53 | COCc1nc2cc(NCc3scnc3C)ccc2o1 | 70.5
54 | CCC(C)S(=O)(=O)N1CCc2nc(C3CCNCC3)ncc2C1 (stereo not given) | 57.5
55 | Cc1cc(N2CCOCC2)nc(N(C)CCO)c1C#N | 12.3
